# The sample as a whole holds a higher share of hits than the screen did.
# Tgondii IFNg: blocks Toxoplasma gondii growth in the presence of IFN-gamma; Toxoplasma gondii growth in IFN-gamma-treated host cells; hits give low values; activity change, negative = inhibition, % (no concentration beside the values); actives 3.8% (n = 69,000); AID 1259416; in the data active = activity change below about -70%, passing the limit was not always enough;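 also: host cells are HeLa cells infected with Toxoplasma gondii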
# * hit, by the source's call.
SMILES,Tgondii IFNg
Cc1ccc(S(=O)(=O)Nc2ccc3c(c2)CCC(=O)N3CC(C)C)c(C)c1,-85.9*
CS(=O)(=O)NC1CCC2(CCC(=O)N2Cc2ccncc2)CC1 (stereo not given),13.0
CCC(CC)C(=O)N1CCCn2cnc(CN3CCCC3=O)c2C1,1.5
FC1(F)CCN(CC2CC2)CC12CCN(c1cnccn1)C2 (stereo not given),-10.3
CCOCC1CN(Cc2ccc(C)s2)Cc2nn(C)cc21 (stereo not given),-6.4
Cc1oc(-c2ccc(C(=O)NCCCN3CCCC3=O)cc2)nc1CN1CCc2ccccc21,162.0
O=C(NC1CCCCCCC1)C1CC(=O)N(CCc2c[nH]c3ccc(Cl)cc23)C1 (stereo not given),-91.5*
CC(C)Cc1nc(CNC(=O)c2cnc(-c3ccccc3)nc2)no1,-17.3
Cc1cc(-c2cc(NC3CCNCC3)nc3[nH]ccc23)c(=O)[nH]c1C,-85.0*
Cc1cc(Nc2cc(N3CCN(C)CC3)nc(/C=C/c3ccccc3)n2)n[nH]1,-73.6*
c1ccc(-c2cccc(CN3CCCC3c3ccccn3)c2)nc1 (stereo not given),3.7
COc1ccccc1-n1c(-c2ccc(Br)cc2)cc2c1CC(C)(C)CC2=O,-92.2*
COc1ccccc1-c1nc(Cc2noc(-c3ccccc3F)n2)c(C)o1,-78.8*
CS(=O)(=O)N1CCc2c(cnc(-c3cccnc3)c2C(=O)O)C1,2.8
CCCc1nc(N(C)Cc2ccno2)c2cnn(C)c2n1,-41.9
Cc1cc(C)c2c(c1)NC(=O)C2CC(=O)N1CCc2nc[nH]c2C1 (stereo not given),-3.7
Cn1c(=O)n(C)c2cc(NC(=O)C(c3ccc(F)cc3)N3CCOCC3)ccc21 (stereo not given),2.4
CCN1CCC2(CCCN(CC3CCOC3)C2)C1=O (stereo not given),-53.2
Cc1nc(-c2nc(C(=O)NCC3CCCO3)c3ccccn23)cn1Cc1ccc(F)cc1F (stereo not given),18.4
CCN(CC)CCNC(=O)c1ccccc1I,12.3
COc1cncc(-c2cc(Cl)ccc2OC)c1,-10.6
Cc1[nH]c2c(CN3CCNC(C(=O)NC4CC4)C3)cccc2c1C (stereo not given),8.6
Cc1ccc2[nH]c(=O)c(-c3nc(-c4ccc5c(c4)OCO5)no3)c(O)c2c1,335.0
CCCCn1ncc(C)c1NC(=O)Cc1ccc2c(c1)OCO2,-4.4
CCS(=O)(=O)N1CCc2nc(-c3cccc(F)c3)nc(NC3CC3)c2C1,-34.8
SMILES,Tgondii IFNg
O=C1CC(c2ccc(O)cc2)Oc2cc(O)cc(O)c21 (stereo not given),66.7
Fc1ccc(CSc2nc(Nc3ccc(F)cc3)c3ccccc3n2)cc1,-39.6
CCCCC[C@H](O)/C=C/[C@H]1[C@H](O)CC(=O)[C@@H]1CCCCCCC(=O)O,13.6
NC1=Nc2ccc(Cl)cc2C1(O)c1ccccc1 (stereo not given),-96.7*
CCOC(=O)c1cccc(P(C)(C)=O)c1,14.1
Cc1ccc(NC(=O)c2ccccc2C)c(NC(=O)CCCn2cncn2)c1,105.7
COc1ccc(C)cc1NC(=O)Nc1ccc(-c2nc(-c3cccc(Br)c3)co2)cc1,-50.5
C=CCn1c(=O)c(-c2nc(-c3cccc(Cl)c3)no2)c(O)c2ccccc21,6.5
Nc1c(NCc2ccccc2)c(=O)c1=O,28.4
CC(C)N1CCC2(CC(C(=O)NCc3ccc(F)cc3)=NO2)C1 (stereo not given),179.1
Cc1ccccc1C(=O)NCCc1csc(-c2ccc(Cl)cc2)n1,-31.6
CC(C)CNC(=O)C1=NOC2(CCN(Cc3ccc(C(C)C)cc3)C2)C1 (stereo not given),-82.4*
CCCNc1nc(-c2nnc(-c3cccc(C)c3)o2)nc2ccccc12,-97.8*
COc1ccc(NC2COC3(CCN(Cc4ccsc4)C3)C2)cc1 (stereo not given),-9.7
CCn1c(C2CCN(C(=O)c3cccc4c(C)c(C)[nH]c34)CC2)n[nH]c1=O,4.2
CCOCCCNC(=O)N1CCC2(CC1)Nc1cc(OC)ccc1-n1cccc12,71.3
CCn1ncc(CN2CCCC(C(=O)c3cccc(C(F)(F)F)c3)C2)c1C (stereo not given),3.6
CN1Cc2c(C(=O)Nc3cccc(Cl)c3)ncn2-c2ccccc2S1(=O)=O,-6.8
COc1ccccc1-c1nc(CN(C)S(=O)(=O)c2ccc(C)cc2C)c(C)o1,-104.4*
CC(=O)[C@H]1CC[C@H]2[C@@H]3CCC4=CC(=O)CC[C@]4(C)[C@H]3[C@H](O)C[C@]12C,-5.9
O=C(CCCl)NCCc1ccccc1,30.5
Cc1cc(C)c2cc(C)c(SCC(=O)Nc3nc(C)cs3)nc2c1,-57.8
CO[C@H]1CN(C)C(=O)c2ccc(NC(=O)c3cccc(F)c3)cc2OC[C@@H](C)NC[C@@H]1C,46.7
Cc1ccc(CNC(=O)NCC(c2cccnc2)c2c[nH]c3ccccc23)cc1 (stereo not given),18.1
Cc1cc(C(F)(F)F)nc(CCNC(=O)c2c(O)cccc2O)n1,-1.6
SMILES,Tgondii IFNg
O=C(NC(=O)c1ccccc1F)OCc1ccc(Cl)cc1Cl,-36.9
Cn1cnnc1Sc1cc(C#N)c(C#N)cc1Sc1nncn1C,-41.4
Brc1ccc(Nc2c3ccccc3nc3ccccc23)cc1,-92.4*
Cc1ccc2[nH]c(=O)cc(C(=O)N3CCN(C)C4(CCN(C)CC4)C3)c2c1,1.2
COC(=O)[C@H]1CN(C(=O)c2cccnc2)C[C@@H]1c1ccc(F)cc1,-10.5
CCC[C@@]1(CCc2ccccc2)CC(=O)C([C@H](CC)c2cccc(NS(=O)(=O)c3ccc(C(F)(F)F)cn3)c2)C(=O)O1 (stereo not given in full),-69.1
Cc1ccc2c(CC(=O)NCCC3CN(C)CCO3)coc2c1 (stereo not given),0.3
CCC(C)Nc1nc(-c2ccc(OC)cc2)nc2ccccc12 (stereo not given),-46.7
Cn1nccc1-c1nc(NCc2ccccn2)ncc1-c1ccsc1,-93.0*
C=C[C@@H]1C[C@]1(NC(=O)[C@@H]1C[C@@H](Oc2ncc(OC)c3ccc(Cl)cc23)CN1C(=O)[C@@H](NC(=O)OC(C)(C)C)C(C)(C)C)C(=O)NS(=O)(=O)C1CC1,-73.0*
CCOCC1COCCC12CCN(C(=O)CCc1ccccc1)CC2 (stereo not given),-0.5
Cc1nc(-c2ccccc2)sc1CCNC(=O)C(=O)Nc1ccc([N+](=O)[O-])cc1,19.8
CCOc1ccccc1NC(=O)C(=O)NCCc1csc(-c2ccc(Cl)cc2)n1,-51.4
Cc1ccc(NC(=O)c2ccc3c(c2)c(C)cn3C)c(-c2cc(C)[nH]n2)c1,-48.5
